# Measured values as given in PubChem BioAssay (EPA / NIEHS).
# Activity calls are given as the source filed them. Rule for the calls: active = hit-call score of the fitted dose curve at least 0.9, where 1 is the maximum; inactive = score below 0.9.
# How the values were obtained:
# [1] = ATG_CRE_CIS: Attagene CIS-FACTORIAL HepG2 Assay for human cAMP Responsive Element (CRE) binding protein 3 (AID 2282926); conditions: HepG2 CRE cis-reporter, Attagene multiplexed mRNA; actives raise or lower the signal
# In short: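 HepG2 cells transiently transfected with cis-element-driven multiple reporter transcription units; CRE reporter mRNA measured 24 h after dosing by RT-PCR, 6-FAM labelling, HpaI digestion and capillary electrophoresis. Bidirectional fit versus DMSO baseline.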
# [2] = target: CCAAT/enhancer-binding protein beta (Homo sapiens) (UniProt P17676); assay: ATG_C_EBP_CIS: Attagene CIS-FACTORIAL HepG2 Assay for human CCAAT/Enhancer Binding Protein (C/EBP) beta (AID 2282927); conditions: HepG2 Attagene cis-factorial transcription factor reporter; actives raise or lower the signal
# Sequence of CCAAT/enhancer-binding protein beta (Homo sapiens) (P17676 whole entry, looked up): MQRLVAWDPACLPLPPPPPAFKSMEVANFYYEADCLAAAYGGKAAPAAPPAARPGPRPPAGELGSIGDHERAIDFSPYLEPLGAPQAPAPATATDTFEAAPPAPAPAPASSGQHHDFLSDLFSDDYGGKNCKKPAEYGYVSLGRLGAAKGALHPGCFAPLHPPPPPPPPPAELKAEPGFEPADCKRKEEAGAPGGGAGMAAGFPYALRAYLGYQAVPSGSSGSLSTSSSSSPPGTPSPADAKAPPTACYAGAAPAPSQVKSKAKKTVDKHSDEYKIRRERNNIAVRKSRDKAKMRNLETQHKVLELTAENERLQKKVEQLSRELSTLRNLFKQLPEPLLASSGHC
# In short: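 Changes in reporter mRNA, rather than exogenous chimeric receptor activity, reflect native C/EBP signalling in transfected HepG2 cells dosed for 24 h; transcripts are detected by RT-PCR and capillary electrophoresis.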
# [3] = ATG_CMV_CIS: Attagene CIS-FACTORIAL HepG2 Assay for human CMV (Internal Marker) (AID 2282928); conditions: HepG2 CMV promoter reporter, transcription factor profiling; actives raise or lower the signal;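 note: endpoint acts as a background internal control marker rather than a target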
# In short: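 Endogenous transcription factor activity read in HepG2 via transfected cis-promoter reporter units. After 24 h dosing, reporter mRNA measured by RT-PCR/capillary electrophoresis; gain or loss of signal fit relative to DMSO.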
# [4] = ATG_DR4_LXR_CIS: Attagene CIS-FACTORIAL HepG2 Assay for human Liver X Receptor (LXR), DR4 submotif (AID 2282929); conditions: HepG2 Attagene DR4 cis-reporter, mRNA transcription; actives raise or lower the signal
# In short: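 Fluorescence intensity of labelled reporter cDNA fragments, separated by capillary electrophoresis, gives the signal. HepG2 cells bearing cis-regulated reporter constructs were treated 24 h; activity fitted bidirectionally relative to DMSO negative control.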
# [5] = target: Aryl hydrocarbon receptor (Homo sapiens) (UniProt P35869); assay: ATG_Ahr_CIS: Attagene CIS-FACTORIAL HepG2 Assay for human Aryl Hydrocarbon Receptor (Ahr) (AID 2282930); conditions: HepG2 AhR cis-factorial reporter transcription; actives raise or lower the signal
# Sequence of Aryl hydrocarbon receptor (Homo sapiens) (P35869 whole entry, looked up): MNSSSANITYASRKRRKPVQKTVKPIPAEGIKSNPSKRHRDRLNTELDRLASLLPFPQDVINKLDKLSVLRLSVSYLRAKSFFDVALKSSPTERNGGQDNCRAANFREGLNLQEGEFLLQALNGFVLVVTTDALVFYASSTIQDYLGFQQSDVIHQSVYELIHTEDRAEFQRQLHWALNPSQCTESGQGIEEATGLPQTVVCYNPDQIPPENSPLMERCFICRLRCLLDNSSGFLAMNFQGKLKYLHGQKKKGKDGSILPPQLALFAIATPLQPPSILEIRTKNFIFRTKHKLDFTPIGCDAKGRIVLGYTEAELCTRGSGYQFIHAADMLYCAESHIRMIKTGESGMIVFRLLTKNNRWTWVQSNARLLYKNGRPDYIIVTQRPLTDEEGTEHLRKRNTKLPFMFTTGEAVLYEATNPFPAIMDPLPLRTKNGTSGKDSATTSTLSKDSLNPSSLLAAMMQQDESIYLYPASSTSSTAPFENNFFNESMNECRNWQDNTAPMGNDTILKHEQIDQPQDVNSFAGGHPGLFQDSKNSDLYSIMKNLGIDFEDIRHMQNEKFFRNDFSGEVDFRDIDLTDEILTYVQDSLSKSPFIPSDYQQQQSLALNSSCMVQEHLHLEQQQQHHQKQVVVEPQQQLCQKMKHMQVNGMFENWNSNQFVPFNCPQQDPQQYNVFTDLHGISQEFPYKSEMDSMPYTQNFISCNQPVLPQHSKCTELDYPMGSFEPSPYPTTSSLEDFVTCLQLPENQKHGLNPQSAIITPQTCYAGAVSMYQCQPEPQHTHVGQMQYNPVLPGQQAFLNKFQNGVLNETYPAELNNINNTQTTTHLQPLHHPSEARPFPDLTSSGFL
# In short: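 HepG2, transient MRTU (cis) transfection, 24 h exposure. RNA → cDNA → PCR → 6-FAM primer extension → HpaI 2 h 37 C → CE. Fit: bidirectional, DMSO baseline.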
# [6] = ATG_AP_1_CIS: Attagene CIS-FACTORIAL HepG2 Assay for human Activator Protein 1 (AP-1) (AID 2282931); conditions: HepG2 Attagene cis-factorial AP-1 reporter mRNA; actives raise or lower the signal
# In short: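 Multiplexed HepG2 reporter assay, 24 h dosing. mRNA induction detected by RT-PCR plus capillary electrophoresis. Activity fitted in both directions against DMSO.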
# [7] = ATG_AP_2_CIS: Attagene CIS-FACTORIAL HepG2 Assay for human Activator Protein 2 (AP-2) (AID 2282932); conditions: HepG2 AP-2 cis-reporter, Attagene transcription factor profiling; actives raise or lower the signal
# In short: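 Step one: transient transfection of HepG2 with reporter transcription units. Step two: 24 h chemical exposure. Step three: RNA extraction, RT-PCR, labelled fragment analysis by capillary electrophoresis; DMSO serves as baseline.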
# [8] = ATG_BRE_CIS: Attagene CIS-FACTORIAL HepG2 Assay for human Bone Morphogenetic Protein (BMP) Response Element (BRE) (AID 2282933); conditions: HepG2 BMP response element reporter, Attagene transcription factor profiling; actives raise or lower the signal
# In short: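 Gain- or loss-of-signal was derived by bidirectional fitting against DMSO controls. The signal came from reporter mRNA, measured by RT-PCR and capillary electrophoresis, in HepG2 cells transiently carrying multiple reporter units and dosed for 24 h.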
# [9] = target: Transcription factor E2F1 (Homo sapiens) (UniProt Q01094); assay: ATG_E2F_CIS: Attagene CIS-FACTORIAL HepG2 Assay for human E2F Transcription Factor 1 (AID 2282935); conditions: HepG2 Attagene cis-reporter, E2F reporter RNA transcripts; actives raise or lower the signal
# Sequence of Transcription factor E2F1 (Homo sapiens) (Q01094 whole entry, looked up): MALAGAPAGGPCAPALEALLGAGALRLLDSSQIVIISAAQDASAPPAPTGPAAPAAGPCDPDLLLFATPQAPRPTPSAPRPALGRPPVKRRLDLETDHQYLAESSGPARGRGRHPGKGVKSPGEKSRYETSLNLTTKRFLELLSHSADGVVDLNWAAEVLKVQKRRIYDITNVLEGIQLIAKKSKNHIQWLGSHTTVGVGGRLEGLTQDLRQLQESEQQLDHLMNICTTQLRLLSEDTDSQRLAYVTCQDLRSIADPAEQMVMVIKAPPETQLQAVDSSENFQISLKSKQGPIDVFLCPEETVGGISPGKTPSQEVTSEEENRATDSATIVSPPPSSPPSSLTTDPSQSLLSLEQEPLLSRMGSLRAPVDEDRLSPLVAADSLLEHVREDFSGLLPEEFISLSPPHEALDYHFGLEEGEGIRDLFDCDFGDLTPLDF
# In short: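 Total RNA from 24 h-treated, reporter-transfected HepG2 cells undergoes DNase I treatment, oligo(dT) reverse transcription, PCR and 6-FAM primer extension before capillary electrophoresis.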
# [10] = ATG_E_Box_CIS: Attagene CIS-FACTORIAL HepG2 Assay for human Enhancer Box (E-box) (AID 2282936); conditions: HepG2 E-box cis-reporter transcription, actives raise or lower the signal
# In short: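 DMSO served as negative control and baseline for bidirectional fitting. Human hepatoma HepG2 cells, transiently transfected with cis-reporter constructs, were dosed 24 h; reporter mRNA read by RT-PCR and capillary electrophoresis.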
# [11] = ATG_M_61_CIS: Attagene CIS-FACTORIAL HepG2 Assay for M61 Transcription Factor (Internal Marker) (AID 2282937); conditions: HepG2 Attagene CIS-FACTORIAL M61 internal marker reporter; actives raise or lower the signal
# In short: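 Endogenous transcription factor activity in HepG2 is read through transiently transfected cis-element reporter units. After 24 h dosing, RNA undergoes reverse transcription, PCR and primer extension with 6-FAM before capillary electrophoresis; DMSO-referenced bidirectional fit.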
# [12] = ATG_EGR_CIS: Attagene CIS-FACTORIAL HepG2 Assay for human Early Growth Response 1 (EGR1) (AID 2282938); conditions: HepG2 Attagene CIS-FACTORIAL EGR reporter mRNA; actives raise or lower the signal
# In short: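 Activity is taken as induction or loss of reporter mRNA versus DMSO, fitted bidirectionally. Transcripts from cis-regulated reporter units in transiently transfected HepG2 were measured after 24 h by RT-PCR with capillary electrophoresis.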
# [13] = ATG_M_19_CIS: Attagene CIS-FACTORIAL HepG2 Assay for M19 Transcription Factor (Internal Marker) (AID 2282939); conditions: HepG2 Attagene CIS-FACTORIAL M19 internal marker reporter; actives raise or lower the signal
# In short: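 Following a 24 h exposure, RNA from transfected HepG2 cells was reverse-transcribed, PCR-amplified with reporter-specific primers, end-labelled with 6-FAM and HpaI-digested before capillary separation. Values represent gain or loss versus DMSO.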
# [14] = ATG_Ets_CIS: Attagene CIS-FACTORIAL HepG2 Assay for human Erythroblast Transformation Specific (ETS) (AID 2282941); conditions: HepG2 ETS cis-reporter transcription, actives raise or lower the signal
# In short: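 Steps: transfect HepG2 with multiple reporter units; treat compound 24 h; isolate RNA, DNase-treat, reverse-transcribe; PCR-amplify, label with 6-FAM, digest with HpaI; separate by capillary electrophoresis. Activity fitted both directions versus DMSO.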
# [15] = target: Hepatocyte nuclear factor 3-beta (Homo sapiens) (UniProt Q9Y261); assay: ATG_FoxA2_CIS: Attagene CIS-FACTORIAL HepG2 Assay for human Forkhead box A2 (FOXA2) (AID 2282942); conditions: HepG2 cis-reporter transcription factor activity, 24 h; actives raise or lower the signal
# Sequence of Hepatocyte nuclear factor 3-beta (Homo sapiens) (Q9Y261 whole entry, looked up): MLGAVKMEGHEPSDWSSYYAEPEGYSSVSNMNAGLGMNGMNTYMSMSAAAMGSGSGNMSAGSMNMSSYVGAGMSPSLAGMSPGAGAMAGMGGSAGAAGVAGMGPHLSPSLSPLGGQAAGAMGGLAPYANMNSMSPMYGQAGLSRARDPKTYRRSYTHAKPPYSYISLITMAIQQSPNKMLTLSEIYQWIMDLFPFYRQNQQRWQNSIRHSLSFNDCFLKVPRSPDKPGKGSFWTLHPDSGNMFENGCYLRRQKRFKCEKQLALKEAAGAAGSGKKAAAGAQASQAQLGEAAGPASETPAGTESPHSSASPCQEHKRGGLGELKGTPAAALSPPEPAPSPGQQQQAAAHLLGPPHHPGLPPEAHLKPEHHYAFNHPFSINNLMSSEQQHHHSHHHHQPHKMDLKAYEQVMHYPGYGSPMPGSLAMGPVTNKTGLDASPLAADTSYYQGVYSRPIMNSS
# In short: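 Reporter transcript induction is measured by fluorescence after capillary electrophoresis of RT-PCR products from HepG2 cells exposed 24 h. Cis-regulated reporter units report endogenous factor activity; curves fitted both directions against DMSO.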
# [16] = ATG_FoxO_CIS: Attagene CIS-FACTORIAL HepG2 Assay for human Forkhead box O (FoxO) (AID 2282943); conditions: HepG2 Attagene cis-reporter, FoxO element, mRNA; actives raise or lower the signal
# In short: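 Human hepatoma HepG2 cells carry transiently introduced reporter transcription units controlled by cis promoter elements. Chemical treatment lasted 24 h, and mRNA signal was compared with DMSO.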
# [17] = ATG_GATA_CIS: Attagene CIS-FACTORIAL HepG2 Assay for human GATA Binding Protein (AID 2282944); conditions: HepG2 GATA cis-element reporter, Attagene multiplex mRNA; actives raise or lower the signal
# In short: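 DMSO serves as negative control and baseline for bidirectional fitting of reporter mRNA changes. HepG2 cells bearing transiently transfected cis-promoter reporters were exposed 24 h; transcripts detected via RT-PCR and capillary electrophoresis.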
# [18] = ATG_GLI_CIS: Attagene CIS-FACTORIAL HepG2 Assay for human Zinc Finger Protein GLI1 (AID 2282945); conditions: HepG2, Attagene cis-factorial reporter mRNA, GLI element; actives raise or lower the signal
# In short: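 Bidirectional curve fits relative to DMSO, using reporter mRNA levels from RT-PCR plus capillary electrophoresis. Cells were HepG2 transiently carrying cis-regulated reporter constructs, harvested 24 h after dosing.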
# [19] = target: Retinoic acid receptor alpha (Homo sapiens) (UniProt P10276); assay: ATG_DR5_RAR_CIS: Attagene CIS-FACTORIAL HepG2 Assay for human Retinoic Acid Receptor Alpha (RARE), DR5 submotif (AID 2282934); conditions: HepG2 Attagene cis-factorial RARE DR5 reporter, mRNA; actives raise or lower the signal
# Sequence of Retinoic acid receptor alpha (Homo sapiens) (P10276 whole entry, looked up): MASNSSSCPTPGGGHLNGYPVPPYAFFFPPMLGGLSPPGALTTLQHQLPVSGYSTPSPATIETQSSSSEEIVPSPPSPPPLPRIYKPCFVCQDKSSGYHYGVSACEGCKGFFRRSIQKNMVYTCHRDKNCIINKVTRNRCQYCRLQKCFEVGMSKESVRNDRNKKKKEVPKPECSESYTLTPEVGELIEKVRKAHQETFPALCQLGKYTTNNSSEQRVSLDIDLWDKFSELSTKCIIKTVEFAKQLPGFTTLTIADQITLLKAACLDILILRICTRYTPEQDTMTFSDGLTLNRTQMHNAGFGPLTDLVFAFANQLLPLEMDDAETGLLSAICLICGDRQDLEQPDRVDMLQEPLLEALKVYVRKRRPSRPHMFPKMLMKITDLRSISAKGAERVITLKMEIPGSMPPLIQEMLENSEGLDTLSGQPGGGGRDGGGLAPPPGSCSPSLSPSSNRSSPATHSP
# In short: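 HepG2, transient cis-reporter transfection, 24 h exposure. mRNA readout: RT-PCR, FAM label, HpaI cut, capillary electrophoresis. DMSO baseline, gain/loss fitting.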
# [20] = ATG_ERE_CIS: Attagene CIS-FACTORIAL HepG2 Assay for Estrogen Response Element (ERE) (AID 2282940); conditions: HepG2 ERE cis-reporter, Attagene RNA transcript; actives raise or lower the signal
# In short: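 HepG2, transient cis-reporter units, 24 h exposure. RNA isolated, oligo(dT) RT, reporter-specific PCR, FAM extension, HpaI cut, CE detection. Gain/loss-of-signal vs DMSO.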
smiles,measurement,setting,value
CC=Cc1ccc(OC)c(OC)c1,outcome,[1],inactive
same,outcome,[2],inactive
same,outcome,[3],inactive
same,outcome,[4],inactive
same,outcome,[5],inactive
same,outcome,[6],inactive
same,outcome,[7],inactive
same,outcome,[8],inactive
same,outcome,[9],inactive
same,outcome,[10],inactive
same,outcome,[11],inactive
same,outcome,[12],inactive
same,outcome,[13],inactive
same,outcome,[14],inactive
same,outcome,[15],inactive
same,outcome,[16],inactive
same,outcome,[17],inactive
same,outcome,[18],inactive
Nc1ccc(NCCO)c([N+](=O)[O-])c1,outcome,[1],inactive
same,outcome,[2],inactive
same,outcome,[3],inactive
same,outcome,[4],inactive
same,AC50,[5],7.19 µM (active)
same,outcome,[6],inactive
same,outcome,[7],inactive
same,outcome,[8],inactive
same,outcome,[9],inactive
same,outcome,[10],inactive
same,outcome,[11],inactive
same,outcome,[12],inactive
same,outcome,[13],inactive
same,outcome,[14],inactive
same,outcome,[16],inactive
same,outcome,[17],inactive
same,outcome,[18],inactive
C1=CC2C3C=CC(C3)C2C1 (configuration not stated),outcome,[1],inactive
same,outcome,[2],inactive
same,outcome,[3],inactive
same,outcome,[4],inactive
same,AC50,[5],98.5 µM (active)
same,outcome,[6],inactive
same,outcome,[7],inactive
same,outcome,[8],inactive
same,outcome,[9],inactive
same,outcome,[10],inactive
same,outcome,[11],inactive
same,outcome,[12],inactive
same,outcome,[13],inactive
same,outcome,[14],inactive
same,outcome,[15],inactive
same,outcome,[16],inactive
same,outcome,[17],inactive
same,outcome,[18],inactive
O=C(O)CCCCCCCCC(=O)O,outcome,[1],inactive
same,outcome,[2],inactive
same,outcome,[3],inactive
same,outcome,[4],inactive
same,outcome,[5],inactive
same,outcome,[6],inactive
same,outcome,[7],inactive
same,outcome,[19],inactive
same,outcome,[9],inactive
same,outcome,[10],inactive
same,outcome,[11],inactive
same,outcome,[12],inactive
same,outcome,[13],inactive
same,outcome,[14],inactive
same,outcome,[16],inactive
same,outcome,[17],inactive
same,outcome,[18],inactive
C[C@H]1C[C@@H](O)CC(C)(C)C1,outcome,[1],inactive
same,outcome,[2],inactive
same,outcome,[3],inactive
same,outcome,[4],inactive
same,outcome,[5],inactive
same,outcome,[6],inactive
same,outcome,[7],inactive
same,outcome,[19],inactive
same,outcome,[9],inactive
same,outcome,[10],inactive
same,outcome,[11],inactive
same,outcome,[12],inactive
same,outcome,[13],inactive
same,outcome,[14],inactive
same,outcome,[16],inactive
same,outcome,[17],inactive
same,outcome,[18],inactive
COS(=O)(=O)O,outcome,[1],inactive
same,outcome,[2],inactive
same,outcome,[3],inactive
same,outcome,[4],inactive
same,outcome,[5],inactive
same,outcome,[6],inactive
same,outcome,[7],inactive
same,outcome,[8],inactive
same,outcome,[9],inactive
same,outcome,[10],inactive
same,outcome,[11],inactive
same,outcome,[12],inactive
same,outcome,[14],inactive
same,outcome,[15],inactive
same,outcome,[16],inactive
same,outcome,[17],inactive
same,outcome,[18],inactive
CC(C)CCCCCCc1ccc(OCCOCCO)cc1,outcome,[1],inactive
same,outcome,[2],inactive
same,outcome,[3],inactive
same,outcome,[4],inactive
same,outcome,[5],inactive
same,outcome,[6],inactive
same,outcome,[7],inactive
same,outcome,[8],inactive
same,outcome,[9],inactive
same,outcome,[10],inactive
same,outcome,[11],inactive
same,outcome,[12],inactive
same,outcome,[20],inactive
same,outcome,[14],inactive
same,outcome,[15],inactive
same,outcome,[16],inactive
same,outcome,[18],inactive
C=CCOC(=O)CCCCCC,outcome,[1],inactive
same,outcome,[2],inactive
same,outcome,[3],inactive
same,outcome,[4],inactive
same,outcome,[5],inactive
same,outcome,[6],inactive
same,outcome,[7],inactive
same,outcome,[8],inactive
same,outcome,[9],inactive
same,outcome,[10],inactive
same,outcome,[11],inactive
same,outcome,[12],inactive
same,outcome,[14],inactive
same,outcome,[15],inactive
same,outcome,[16],inactive
same,outcome,[18],inactive
